PubChem BioAssay (EPA / NIEHS)
Active and inactive are the calls of the source. Rule for the calls: active = hit-call score of the fitted dose curve at least 0.9, where 1 is the maximum; inactive = score below 0.9.

read-out: Paternally Expressed 10 (PEG10), PEG10 (gene 23089); test: LTEA_HepaRG_PEG10: Life Technologies and Expression Analysis (LTEA) Assay for Paternally Expressed 10 (PEG10) using HepaRG (AID 2283520); conditions: mRNA level, 48 h; actives raise or lower the signal;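 for AC50: PEG10 transcript by qRT-PCR normalised to ACTB GAPDH and POLR2A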
Protocol: LTEA_HepaRG is a cell based, multiplexed-readout assay that uses HepaRG, a human liver cell line, with measurements taken at 48 hours after chemical dosing on a 96-well plate.LTEA_HepaRG_PEG10 is one of 102 assay component(s) measured in the LTEA HepaRG cell culture assay. It is a marker of Cell proliferation, survival, death.Data from the assay component LTEA_HepaRG_PEG10 was analyzed into 1 endpoint. This assay endpoint, LTEA_HepaRG_PEG10, was analyzed with bidirectional fitting relative to DMSO as the negative control and baseline of activity. Using a type of inducible reporter, measures of mRNA induction for gain or loss-of-signal activity can be used to understand regulation of transcription factor activity. To generalize the intended target to other relatable targets, this assay endpoint is annotated to the dna binding intended target family, where the subfamily is xenobiotic metabolism.
A total of 1060 chemcials from the ToxCast library were tested in eight-point concentration-response experiments. Cell culture and cytotoxicity assays were conducted at Thermo Fisher Scientific's Custom Services facility (Madison, WI). A single lot of human HepaRG cells (Thermo Fisher Scientific, Frederick, MD) was used for the cell culture experiments. 96-well format collagen type I coated plates of human HepaRG cells were prepared using established methods. Briefly, cryopreserved HepaRG cells were thawed, plated at a density of approximately 100,000 cells/well in HepaRG Thaw, Plate, and General Purpose media (HPRG770, Thermo Fisher Scientific), and incubated for 48 hours. 0.5% DMSO was selected as vehicle control to balance the requisite need of DMSO in HepaRG cultures to maintain differentiation (for example, baseline metabolism, proportions of hepatocytes vs. cholangiocytes), while enabling further hepatic receptor pathway activation (for example, PXR and CAR) in response to chemical exposure. 48 hours after plating, the culture medium was replaced with HepaRG Serum-Free Incudtion Media. Cells were exposed to each test chemical in duplicate and maintained in CO2 incubators for another 48 hours. Chemical plates were thawed to room temperature and 200x concentrations of treatment groups were prepared. 8-point conentration-reponse curves were made with the highest exposure at 100 uM, followed by half-log dilutions, all in 0.5% DMSO. Each test plate contained variouse controls, induction positive controls (1mM phenobarbital), cytotoxicity positive controls ([…] aflatoxin B1), vehicle controls (0.5% DMSO), and total lysis controls (0.5% DMSO). Cell morphology images were taken using an Essen IncuCyte FLR automated microscope, with six 96-well plates imaged in about 24 minutes. Images were captured and exported and JPEG files. Spent culture media was transfered to black-well plates for the LDH assay, and remaining media was sorted at -80 C for later use. Cells were treated with RLT buffer and frozen until shipped for gene expression analysis. Total RNA was isolated from the cell suspension in 75 uL of Buffer RLT (Qiagen, Germantown, MD 20874) by Quintiles/Expression Analysis (Durham, NC) using a custom isolation procedure. Total RNA from each plate well was transferred to a preamplification plate. Fluidigm's 96.96 Dynamic ArrayTM (Fluidigm, Amsterdam, the Netherlands) technology was used for gene expression analyses by quantitative reverse transcription polymerase chain reaction (qRT-PCR, performed by Quintiles/Expression Analysis, Durham, NC)89. Standard TaqManTM Assays (Applied Biosystems/ThermoFisher Scientific, Foster City, CA) were used to assess the expression of 93 genes selected based on their selectivity and sensitivity to important hepatic receptors known to be modulated by environmental chemicals; importance in human hepatocyte functionality; and hepatotoxicity. […]

Row | SMILES | outcome | AC50
1 | Nc1ccc(Cc2ccc(N)cc2)cc1 | inactive | 
2 | Cc1ccc(N)c(N)c1 | inactive | 
3 | C=CCc1ccc2c(c1)OCO2 | inactive | 
4 | ClC1=C(Cl)C2(Cl)C3C(Cl)C=CC3C1(Cl)C2(Cl)Cl (stereo not given) | inactive | 
5 | Cc1ccc(N)cc1 | inactive | 
6 | CN(C)c1ccc(C(=O)c2ccc(N(C)C)cc2)cc1 |  | 22.3 µM (active)
7 | COc1cc(C=O)cc2c1[C@H](COC(N)=O)[C@]1(OC(C)=O)ON2C[C@H]2[C@@H]1N2C(C)=O | inactive | 
8 | COP(=S)(OC)SCN1C(=O)c2ccccc2C1=O | inactive | 
9 | CCCSC(=O)N(CCC)CCC | inactive | 
10 | c1ccc2c(c1)-c1cccc3cccc-2c13 |  | 50 µM (active)
11 | CC(C)(C)C(O)(CCc1ccc(Cl)cc1)Cn1cncn1 (stereo not given) | inactive | 
12 | CCC(C)c1ccc(O)cc1 (stereo not given) | inactive | 
13 | c1ccc(C2CO2)cc1 (stereo not given) | inactive | 
14 | CCCCCCCCn1sccc1=O |  | 52 µM (active)
15 | OCCCl | inactive | 
16 | Oc1ccc2ccc3cccc4ccc1c2c34 | inactive | 
17 | CCOC(=O)[C@]1(c2ccccc2)Oc2ccccc2[C@@H]1N |  | 62.5 µM (active)
18 | Nc1ccc(Cl)cc1N |  | 14.2 µM (active)
19 | Clc1ccc(Cl)c(Cl)c1 |  | 50 µM (active)
20 | [As]#[In] | inactive | 

Row | SMILES | outcome | AC50
21 | c1ccc(NNc2ccccc2)cc1 | inactive | 
22 | CC(C)(C)OOC(=O)c1ccccc1 | inactive | 
23 | Nc1ccc([N+](=O)[O-])cc1 | inactive | 
24 | c1ccc2c(c1)oc1ccccc12 | inactive | 
25 | CN(C)C(=O)Nc1ccc(Cl)cc1 | inactive | 
26 | CCOc1cccc(C2(N3CCN(c4ccccc4)CC3)CCC(C)CC2)c1 (stereo not given) | inactive | 
27 | CC(C)(OOC(C)(C)c1ccccc1)c1ccccc1 | inactive | 
28 | Clc1ccc(C(c2ccc(Cl)cc2)C(Cl)Cl)cc1 | inactive | 
29 | [O-][Cl+]O | inactive | 
30 | Clc1ccc(C(c2ccc(Cl)cc2)C(Cl)(Cl)Cl)cc1 | inactive | 
31 | CC(C)COC(=O)c1ccccc1C(=O)OCC(C)C | inactive | 
32 | Cn1cc(-c2ccccc2)c(=O)c(-c2cccc(C(F)(F)F)c2)c1 |  | 23.5 µM (active)
33 | [Cl-].[Cl-].[Hg+2] | inactive | 
34 | CC(C)(C)OOC(C)(C)CCC(C)(C)OOC(C)(C)C | inactive | 
35 | CCN(CC)CCO | inactive | 
36 | ClCCOCCCl | inactive | 
37 | O=C(N[C@H](c1ccccc1)[C@@H]1CN2CCC1CC2)c1c(Cl)ccc(C(F)(F)F)c1Cl |  | 26.8 µM (active)
38 | Cc1ccc([N+](=O)[O-])cc1 |  | 11.3 µM (active)
39 | COC(=O)c1ccccc1N | inactive | 
40 | Oc1ccccc1Cl | inactive | 
